# Columns and labels:
# Details in all cases: read-out: apparent Kd; compound concentrations:100 nM and 1000 nM (sheet 'Lestaurtinib' of Supplementary Table 1),run:Lestaurtinib_02487_R1,Plate:MR012; n = 1
# BCR = tested on: BCR
# BUB1 = tested on: BUB1
# CSK = tested on: CSK
# CSNK2A2 = tested on: CSNK2A2
# EPHA1 = tested on: EPHA1
# EPHA2 = tested on: EPHA2
# EPHA4 = tested on: EPHA4
# EPHB1 = tested on: EPHB1
# EPHB3 = tested on: EPHB3
# PIP4K2C = tested on: PIP4K2C
# PKN3 = tested on: PKN3
# PRKCQ = tested on: PRKCQ
# PTK2 = tested on: PTK2
# PTK6 = tested on: PTK6
# RIPK2 = tested on: RIPK2
# RPS6KA1 = tested on: RPS6KA1
# SRC = tested on: SRC
# TAOK1 = tested on: TAOK1
# TEC = tested on: TEC
# ULK1 = tested on: ULK1
substance,measurement,setting,value
Lestaurtinib,potency estimated from few doses,BCR,0.314 µM
same,potency estimated from few doses,BUB1,0.854 µM
same,potency estimated from few doses,CSK,0.526 µM
same,potency estimated from few doses,CSNK2A2,0.415 µM
same,potency estimated from few doses,EPHA1,0.297 µM
same,potency estimated from few doses,EPHA2,0.428 µM
same,potency estimated from few doses,EPHA4,0.268 µM
same,potency estimated from few doses,EPHB1,0.403 µM
same,potency estimated from few doses,EPHB3,0.78 µM
same,potency estimated from few doses,PIP4K2C,0.0865 µM
same,potency estimated from few doses,PKN3,0.755 µM
same,potency estimated from few doses,PRKCQ,2.17 µM
same,potency estimated from few doses,PTK2,0.345 µM
same,potency estimated from few doses,PTK6,0.533 µM
same,potency estimated from few doses,RIPK2,0.81 µM
same,potency estimated from few doses,RPS6KA1,1.82 µM
same,potency estimated from few doses,SRC,0.618 µM
same,potency estimated from few doses,TAOK1,1.53 µM
same,potency estimated from few doses,TEC,0.895 µM
same,potency estimated from few doses,ULK1,0.549 µM

# Source: PMC11062922 (Nature Chemical Biology, 2023)
